Values without a mark were called inactive.
What follows are compounds tested on Scedosporium aurantiacum CBS 136046 (assay: growth inhibition relative to DMSO control (OD600); higher = more antifungal activity, active = 80 or more). Conditions: 5 µM; 72 h; 37 °C.
Work on `COc1cc(C(C)(C)CCCC(C)C)cc(OC)c1OC` yielded a growth inhibition of 13.3%. For `C[C@H]1CC[C@]2(NC1)O[C@H]1C[C@H]3[C@@H]4CC[C@H]5C[C@@H](O)CC[C@]5(C)[C@H]4CC[C@]3(C)[C@H]1[C@@H]2C`, the growth inhibition was 8.88%. Work on `CCCCc1ccc(C(=O)O)nc1` yielded a growth inhibition of 15.8%. For `O=C(NC12CC3CC(CC(C3)C1)C2)c1cc2ccccc2[nH]1`, the growth inhibition was 1.85%. `Nc1c(C(=O)NCc2ccco2)c2nc3ccccc3nc2n1CCN1CCCCC1` was tested, and the growth inhibition was 36.7%. `C[N+]1(C)CCCC(OC(=O)C(O)(c2ccccc2)c2ccccc2)C1` (stereo not drawn) was tested, and the growth inhibition was 34.9%. Work on `CN1C(=O)C(c2ccccc2)C(=O)N(c2ccccc2)c2cc(C(F)(F)F)ccc21` (stereo not drawn) yielded a growth inhibition of 2.84%. For `CC(C)Oc1cccc(NC(=O)c2ccccc2C(F)(F)F)c1`, the growth inhibition was 6.87%. `CCN1CCN(Cc2nc3ccc([N+](=O)[O-])cc3c(=O)n2-c2ccccc2F)CC1` was tested, and the growth inhibition was 2.42%. Work on `COC(=O)Nc1nc2ccccc2[nH]1` yielded a growth inhibition of 1.58%. With `NC1(C(=O)O)CCP(=O)(O)CC1` (stereo not drawn) the growth inhibition was 11.9%. Compound `COc1ccccc1CN[C@H]1C2CCN(CC2)[C@H]1C(c1ccccc1)c1ccccc1` has a growth inhibition of 25.9%. `C[C@@]1(O)[C@H](O)[C@@H](CO)O[C@H]1n1ccc2c(N)ncnc21` gave a growth inhibition of 3.66%.

Source: the supplement of paper PMC9897528
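Also: conidia screened in RPMI 1640 medium under 5% CO2, growth read by spectrophotometer, medium with 0.5% DMSO serving as the untreated reference.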
